Four compounds from PubChem BioAssay can be followed below.

The nature of assay [1]: survival rescue of mitochondrial mutant cells in low glucose, primary screen, MELAS cybrids, Rieske KO mouse fibroblasts, CellTiter-Glo (AID 1508586;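 active = mean z-score across replicates of 1.96 or higher in either the MELAS or the Rieske mutant cell line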;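 note: z relative to plate mean and SD of compound and empty wells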).
Assay [2] can be described thus: growth inhibition of DIPG glioma cells, dose response, cell-based, SU-DIPG-XVII, MIPE5.0, CellTiter-Glo, qHTS (AID 1347060; cut-off not given, nearly all actives have AC50 up to about 26 µM). To be noted: SU-DIPG-XVII viability, CellTiter-Glo ATP luminescence.
The nature of assay [3]: viability loss in pontine glioma line – cell-based, SU-DIPG-XXV, MIPE5.0, CellTiter-Glo, qHTS, dose response (AID 1347065; cut-off not given, nearly all actives have AC50 up to about 26 µM;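 note: cells exposed to compound for 48 hours before ATP readout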). To be noted: CellTiter-Glo ATP luminescence.
Assay [4] can be described thus: SU-DIPG-XXV glioma cell viability, MIPE5.0 library, qHTS (AID 1347068; cut-off not given, nearly all actives have IC50 up to about 30 µM).
Assay [5] is described as follows: growth inhibition of DIPG glioma cells, dose response, cell-based, JHH-DIPG-1, MIPE4.0, CellTiter-Glo, qHTS (AID 1347062; cut-off not given, nearly all actives have AC50 up to about 27 µM). To be noted: JHH-DIPG-1 viability, CellTiter-Glo ATP luminescence.
For assay [6], the target named is NAD(+) hydrolase SARM1 (Homo sapiens) (UniProt Q6SZW1). As to the kind of experiment: SARM1 TIR NADase inhibitors, cell lysate, NAD-Glo luminescence (AID 1508614;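 active = compound whose remaining NAD level is above about 45 nM, limit read from the data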;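 note: higher remaining NAD means stronger inhibition of SARM1 NADase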). Conditions: SAM-TIR HEK293T lysate NADase, at 1 µM, stronger effect = higher value.
NAD(+) hydrolase SARM1 (Homo sapiens), sequence (Q6SZW1 whole entry, looked up): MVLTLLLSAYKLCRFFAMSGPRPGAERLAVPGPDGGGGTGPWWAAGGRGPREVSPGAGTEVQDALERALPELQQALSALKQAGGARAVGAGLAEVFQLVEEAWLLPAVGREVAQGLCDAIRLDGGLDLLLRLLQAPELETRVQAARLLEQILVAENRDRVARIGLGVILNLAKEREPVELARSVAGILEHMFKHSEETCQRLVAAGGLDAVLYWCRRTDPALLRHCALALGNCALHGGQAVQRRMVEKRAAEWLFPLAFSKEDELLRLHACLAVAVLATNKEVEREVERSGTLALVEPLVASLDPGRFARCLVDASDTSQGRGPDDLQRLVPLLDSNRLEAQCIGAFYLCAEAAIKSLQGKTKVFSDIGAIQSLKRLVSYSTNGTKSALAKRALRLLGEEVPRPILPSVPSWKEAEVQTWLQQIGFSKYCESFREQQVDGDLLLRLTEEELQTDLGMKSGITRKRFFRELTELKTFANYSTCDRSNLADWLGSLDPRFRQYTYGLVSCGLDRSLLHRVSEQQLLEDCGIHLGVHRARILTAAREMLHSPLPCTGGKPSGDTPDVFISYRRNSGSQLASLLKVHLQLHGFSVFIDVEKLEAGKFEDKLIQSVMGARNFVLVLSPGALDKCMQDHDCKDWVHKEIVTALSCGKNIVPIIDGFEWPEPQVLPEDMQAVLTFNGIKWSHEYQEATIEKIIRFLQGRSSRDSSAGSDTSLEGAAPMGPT
Assay [7] can be described thus: LFS_MB_P medulloblastoma growth inhibition, cell-based, chromothripsis tumors, cisplatin or BGB combos (AID 1671449).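 Note: cells exposed for 96 hours; 0% = vehicle DMSO and 100% = killing by high DMSO.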 Conditions: LFS_MB_P medulloblastoma cells.
Assay [8] in a line: HDN33 neuroblastoma growth inhibition, cell-based, chromothripsis tumors, cisplatin or BGB combos (AID 1671450).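 Note: cells exposed to compound for four days; 0% = vehicle DMSO and 100% = cell killing by high DMSO.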 Conditions: HDN33 neuroblastoma cells, stronger effect = higher value.
The nature of assay [9]: ICB984 medulloblastoma cell growth inhibition, synergistic combos for chromothripsis tumors, cisplatin or BGB combos (AID 1671451; call rule not given here;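 note: cells exposed for 96 hours before readout; 0% = vehicle DMSO and 100% = killing by high DMSO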). Conditions: ICB984 medulloblastoma cells, drug combinations, stronger effect = higher value.
Assay [10] in a line: HTB85 osteosarcoma cell growth inhibition, synergistic combos for chromothripsis tumors, BGB or cisplatin IC20 combos (AID 1671453).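 Note: cells exposed for 96 hours before readout; 0% = vehicle DMSO and 100% = high DMSO killing control.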 Conditions: HTB85 osteosarcoma cells, drug combinations, stronger effect = higher value.
Assay [11] in a line: MDA-MB-436 breast carcinoma cell growth inhibition, synergistic combos for chromothripsis tumors, BGB or cisplatin combos (AID 1671458; call rule not given here;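 note: cells exposed for 96 hours; 0% = vehicle DMSO and 100% = killing by high DMSO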). Conditions: MDA-MB-436 breast carcinoma growth inhibition, drug combinations, stronger effect = higher value.
The nature of assay [12]: growth inhibition of BT084 medulloblastoma cells, cell-based, ICGC_MB145, cisplatin and BGB IC40 combos (AID 1671461).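 Note: cells exposed to drugs for 96 hours; 0% = vehicle DMSO and 100% = high DMSO full killing control.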 To be noted: drug combinations, stronger effect = higher value.
A short description of assay [13]: growth inhibition of RCMB18 medulloblastoma cells, cell-based, cisplatin and BGB IC40 combos (AID 1671462).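 Note: cells exposed to compound for four days.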 To be noted: stronger effect = higher value.
Assay [14] in a line: growth inhibition of CRL1545 osteosarcoma cells, cell-based, cisplatin and BGB IC20 combos (AID 1671464).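 Note: cells exposed to compound for 96 hours before readout; 0% = vehicle DMSO and 100% = high DMSO killing control.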 Conditions: stronger effect = higher value.
Where [15] appears, read: measured here: with BGB IC20 combination, at 0.5 µM.
The mark [16] stands for this setting: measured here: with cisplatin IC20 combination, at 0.5 µM.

“And” between values parts separate entries of the source, which are not always exact repeats. Identical values can stand only once. Inconclusive results are not listed. The source made the active and inactive calls. Cut-off read from the data, not from the text of the source, unless noted: active = inhibition above about 80%; inactive = the rest.

For the compound `CC(=O)O[C@@]12CO[C@@H]1C[C@H](O)[C@@]1(C)C(=O)[C@H](O)C3=C(C)[C@@H](OC(=O)[C@H](O)[C@@H](NC(=O)OC(C)(C)C)c4ccccc4)C[C@](O)([C@@H](OC(=O)c4ccccc4)[C@H]21)C3(C)C`, the z-score was -2.05 (inactive) in [1] (MELAS cybrid survival, CellTiter-Glo 48 h, stronger effect = higher value) and 0.54 in assay [1] (Rieske KO mouse fibroblast survival, CellTiter-Glo 72 h).

`CCC(=O)NS(=O)(=O)c1ccc(-c2c(-c3ccccc3)noc2C)cc1`: the call in [2], in [3] and in assay [4] was inactive.

As to `CO[C@H]1O[C@@H]2O[C@@]3(C)CC[C@H]4[C@H](C)CC[C@@H]([C@H]1C)[C@@]24OO3`, the compound was called inactive in [2], in [5], in [3] and in assay [4]. In addition, the remaining NAD in assay [6] is 10 nM (inactive).

Consider `CO[C@H]1C=CO[C@@]2(C)Oc3c(C)c(O)c4c(O)c(c5c(nc6cc(C)ccn65)c4c3C2=O)NC(=O)C(C)=CC=C[C@H](C)[C@H](O)[C@@H](C)[C@@H](O)[C@@H](C)[C@H](OC(C)=O)[C@@H]1C`, for which the inhibition in assay [7] (at 0.5 µM, stronger effect = higher value) is -25.7% (inactive) and 0.03% (inactive); in assay [7] (measured here: combination with BGB IC20, at 0.005 µM), -21% and -12.6%; in [7] (measured here: combination with BGB IC40, at 0.005 µM), -15.4% and -21%; in [7] (measured here: combination with BGB IC40, at 0.05 µM), -19.4% and -36.7%; in assay [7] (measured here: combination with cisplatin, at 0.5 µM, stronger effect = higher value), -19.3% and -0.506%; in assay [7] (measured here: combination with cisplatin, at 5 µM, stronger effect = higher value), -24.8% and 7.24%. Also, the inhibition in [8] (BGB combo, at 5 µM) was -5.62% and -13.7%; in [8] (at 0.5 µM), -1.69% (inactive) and -3.15% (inactive); in [8] (cisplatin combo, at 5 µM), -20.9% and -12.7%; in [8] (setting [15]) it was 24.2% and -1.36%; in [8] (setting [16]), -2.79% and 1.82%; in [8] (single agent, at 5 µM) it was -32.3% and -1.92%. Moreover, the inhibition in assay [9] (BGB IC20 combo, at 0.005 µM) is 0.503% and -4.57%; in assay [9] (BGB IC40 combo, at 0.005 µM), 18.5% and -33.7%; in assay [9] (BGB IC40 combo, at 0.05 µM), -2.72% and 6.47%; in assay [9] (at 0.5 µM), -25.8% (inactive) and -13.5% (inactive); in [9] (cisplatin combo, at 0.05 µM), -2.72% and 3.11%; in assay [9] (cisplatin combo, at 0.5 µM), -37.2% and -4.35%. For the same compound, the inhibition in [9] (cisplatin combo, at 5 µM) is -14.1% and -11.2%; in assay [9] (measured here: 5 uM single agent, at 5 µM), -18.1% and 0.267%; in [10] (at 0.5 µM) it was -5.41% (inactive) and -9.58% (inactive); in [10] (measured here: with BGB IC20, at 0.5 µM), -40.5% and -14.9%; in assay [10] (measured here: with BGB IC20, at 5 µM), -22.4% and -7.39%; in assay [10] (measured here: with cisplatin IC20, at 0.5 µM), 16.5% and -6.9%. Besides, the inhibition in assay [10] (measured here: with cisplatin IC20, at 5 µM) was 10.3% and 21%; in [10] (single agent, at 5 µM), -1.97% and 12.2%; in [11] (at 0.5 µM), -11.8% (inactive) and -3.37% (inactive); in assay [11] (measured here: BGB combination, at 0.5 µM) it was -0.535% and -8.79%; in [11] (measured here: BGB combination, at 5 µM) it was -3.41% and -15.2%; in [11] (measured here: cisplatin combination, at 0.5 µM), -30.7% and -0.606%. For the same compound, the inhibition in [11] (measured here: cisplatin combination, at 5 µM) was -23.7% and -8.55%; in assay [12] (at 0.5 µM), -17.7% (inactive) and -11.5% (inactive); in assay [12] (cisplatin combination, at 0.5 µM), -34% and -17.3%; in assay [12] (cisplatin combination, at 5 µM), -37% and 5.08%; in assay [12] (measured here: BGB IC40 combination 0.05 uM, at 0.05 µM) it was -7.06% and 28.8%; in [12] (single agent, at 5 µM) it was -13.3% and -9.78%. In addition, the inhibition in assay [13] (at 0.5 µM) was -1.81% (inactive) and -2.64% (inactive); in assay [13] (cisplatin combo, at 5 µM), -11.2% and 11.2%; in assay [13] (measured here: BGB IC40 combination, at 0.05 µM) it was 12.8% and 1.86%; in [13] (measured here: combination with cisplatin, at 0.5 µM) it was -36.9% and 15.4%; in assay [13] (single agent, at 5 µM), -12% and -2.61%; in [14] (at 0.5 µM), 8.59% (inactive) and -15.2% (inactive). Also, the inhibition in [14] (setting [15]) was -1.52% and -4.42%; in assay [14] (setting [16]), 13.6% and -22.6%; in assay [14] (single agent, at 0.05 µM), 15.1% and 18%; in [14] (single agent, at 5 µM), -31.6% and 28.6%.
